Experimental data published in the supplement of paper PMC10042075.
Several values for one entry are separate records, joined by “and”; a condition that tells them apart may be missing. Identical values can stand only once. Counter-ions that a name gives are not always drawn. ± gives the standard deviation of the averaged measurements.

These compounds were tested on LASCPC-01 (assay: cell viability relative to DMSO control (fraction); higher = less growth inhibition (more viable cells)). Details: 2 µM; 72 h.
Protocol: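 High-throughput single-dose screen in the LASCPC-01 NEPC cell line in 384-well plates. Cells were treated with each compound at 2 µM for 72 h, and viability was read by CellTiter-Glo luminescence. Values are normalised to the DMSO control (compound/DMSO) from three replicates; only the 5-HT-related subset of the 7315-compound library is given.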
Compound `CN1CCc2c(c3ccccc3n2Cc2ccccc2)C1` [Mebhydrolin napadisylate] has a cell viability of 1.03.
Work on `CN(C)CCCc1cc(C(=O)Nc2ccc(-c3ccncc3)cc2)ccc1O` yielded a cell viability of 0.993.
With `N[C@@H](Cc1c[nH]c2ccc(O)cc12)C(=O)O` [5-Hydroxy-L-tryptophan] the cell viability was 1.04.
`CN(C)CCCC1(c2ccc(F)cc2)OCc2cc(C#N)ccc21` (stereo not given) [Citalopram hydrobromide] was tested, and the cell viability was 1.06.
Work on `CC(C)(C)c1ccc(CN2CCN(C(c3ccccc3)c3ccc(Cl)cc3)CC2)cc1` (stereo not given) [Buclizine HCl] yielded a cell viability of 0.896.
`CNCCC(Oc1ccc(C(F)(F)F)cc1)c1ccccc1` (stereo not given) [Fluoxetine] showed a cell viability of 0.892 ± 0.41.
Work on `COc1ccccc1N1CCN(CCN(C(=O)c2ccc(F)cc2)c2ccccn2)CC1` [p-MPPF dihydrochloride] yielded a cell viability of 0.362.
Compound `CCN(CC)CCOC(=O)c1cc(Cl)c(N)cc1OC` [SDZ-205,557 hydrochloride] has a cell viability of 1.06.
For `CC(C)c1cc(-c2ccc(F)c3ccccc23)nc(N)n1`, the cell viability was 1.05 and 0.845 and 0.897.
`CN[C@H]1CC[C@@H](c2ccc(Cl)c(Cl)c2)c2ccccc21` [Sertraline HCl] gave a cell viability of 0.833.
For `COc1ccccc1N1CCN(CCN(C(=O)C2CCCCC2)c2ccccn2)CC1`, the cell viability was 0.987 and 1.03.
In the case of `CN1CCC[C@@H]1Cc1c[nH]c2ccc(CCS(=O)(=O)c3ccccc3)cc12` [Eletriptan HBr], the cell viability is reported as 0.983.
For `O=C(c1ccc(F)cc1)C1CCN(CCn2c(=O)[nH]c3ccccc3c2=O)CC1` [Ketanserin tartrate], the cell viability was 0.737.
`Cc1[nH]cnc1CN1CCc2c(c3ccccc3n2C)C1=O` [Alosetron hydrochloride] showed a cell viability of 1.11.
With `CN(C)[C@@H]1CCc2[nH]c3ccc(NC(=O)c4ccc(F)cc4)cc3c2C1` the cell viability was 0.693.
`Cc1nccn1CC1CCc2c(c3ccccc3n2C)C1=O` (stereo not given) [Ondansetron HCl] showed a cell viability of 1.03.
In the case of `O=c1ccc2ccc(OCCCCN3CCN(c4cccc5sccc45)CC3)cc2[nH]1` [Brexpiprazole], the cell viability is reported as 1.01.
Work on `Cn1ccc2cc3c(cc21)CCN3C(=O)Nc1cccnc1` yielded a cell viability of 1.06.
`O=c1ccccn1CC1(O)CCN(Cc2ccccc2)CC1` showed a cell viability of 1.05.
In the case of `COCCCN1CCC(NC(=O)c2cc(Cl)c(N)c3c2OCC3)CC1` [Prucalopride], the cell viability is reported as 0.922.
`Cc1cc2c(cc1Cl)N(C(=O)Nc1ccc(Oc3cccnc3C)nc1)CC2` was tested, and the cell viability was 0.0538.
Work on `CN(C)CCCN1c2ccccc2CCc2ccc(Cl)cc21` [Clomipramine HCl] yielded a cell viability of 0.826.
`CNCC[C@H](Oc1cccc2ccccc12)c1cccs1` [Duloxetine HCl] was tested, and the cell viability was 1.13.
Compound `COc1cc(N)c(Cl)cc1C(=O)OCCN1CCCCC1` has a cell viability of 0.718.
`CNc1cc(NS(=O)(=O)c2ccc(N)cc2)nc(NC)n1` [Ro 04-6790 dihydrochloride] gave a cell viability of 1.03.
Compound `CN1CCN(C2=Nc3cc(Cl)ccc3Nc3ccccc32)CC1` [Clozapine] has a cell viability of 1.24.
`Cn1cc(C(=O)[C@@H]2CCc3[nH]cnc3C2)c2ccccc21` [Ramosetron] was tested, and the cell viability was 1.08.
For `COCCCN1CCC(NC(=O)c2cc(Cl)c(N)c3c2OCC3)CC1` [Prucalopride Succinat], the cell viability was 1.1.
With `Fc1ccc2c(CCNCc3cccc(OCC(F)(F)C(F)F)c3)c[nH]c2c1` [idalopirdine] the cell viability was 0.923.
For `Cn1c(=O)cnn(CCCCN2CCN(c3ncccn3)CC2)c1=O` [Eptapirone], the cell viability was 0.947.
For `NC(N)=NC(N)=Nc1ccccc1` [1-Phenylbiguanide], the cell viability was 0.991.
For `COc1ccc(NS(=O)(=O)c2sc3ccc(Cl)cc3c2C)cc1N1CCNCC1`, the cell viability was 1.09 and 0.772.
In the case of `CNS(=O)(=O)CCc1ccc2[nH]cc(C3CCN(C)CC3)c2c1` [Naratriptan], the cell viability is reported as 1.03.
`CCN1CCN(c2cc(-c3ccc(F)cc3)c3c(n2)CCCCCC3)CC1` [Blonanserin] was tested, and the cell viability was 0.776.
`COc1cccc(CCc2ccccc2OCC(CN(C)C)OC(=O)CCC(=O)O)c1` (stereo not given) [Sarpogrelate hydrochloride] gave a cell viability of 1.09.
With `Cc1ncc(CO)c(CO)c1O` [Metadoxine] the cell viability was 1.13.
Work on `CN1CCN(c2cc3c(nn2)Oc2ccccc2N3C)CC1` [Azaphen] yielded a cell viability of 0.951.
`COc1cc(N)c(Cl)cc1C(=O)NC1CCN(CCCOc2ccc(F)cc2)CC1OC` (stereo not given) [Cisapride] was tested, and the cell viability was 0.803.
Compound `COc1cc(/C=C/C(=O)O)ccc1O` [Sodium ferulic] has a cell viability of 0.909.
Work on `OC(CN1CCN(c2cccc(Cl)c2)CC1)C(c1ccccc1)c1ccccc1` (stereo not given) yielded a cell viability of 0.778.
